High-throughput results as filed in PubChem BioAssay.
The full list was thinned out, with hits kept by preference.
Dicer processing: inhibitors of human Dicer processing of pre-microRNA | Q9UPY3 | z-score at 25 µM | cat-ELCCA pre-miR-21 Dicer processing, chemiluminescence; stronger effect = higher value | AID 1347074 | 6% of 47,000 active; in the data active = z-score above about 3, passing the limit was not always enough;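 note: higher signal means more uncleaved substrate so more Dicer inhibition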
Target sequence (Q9UPY3 whole entry, looked up): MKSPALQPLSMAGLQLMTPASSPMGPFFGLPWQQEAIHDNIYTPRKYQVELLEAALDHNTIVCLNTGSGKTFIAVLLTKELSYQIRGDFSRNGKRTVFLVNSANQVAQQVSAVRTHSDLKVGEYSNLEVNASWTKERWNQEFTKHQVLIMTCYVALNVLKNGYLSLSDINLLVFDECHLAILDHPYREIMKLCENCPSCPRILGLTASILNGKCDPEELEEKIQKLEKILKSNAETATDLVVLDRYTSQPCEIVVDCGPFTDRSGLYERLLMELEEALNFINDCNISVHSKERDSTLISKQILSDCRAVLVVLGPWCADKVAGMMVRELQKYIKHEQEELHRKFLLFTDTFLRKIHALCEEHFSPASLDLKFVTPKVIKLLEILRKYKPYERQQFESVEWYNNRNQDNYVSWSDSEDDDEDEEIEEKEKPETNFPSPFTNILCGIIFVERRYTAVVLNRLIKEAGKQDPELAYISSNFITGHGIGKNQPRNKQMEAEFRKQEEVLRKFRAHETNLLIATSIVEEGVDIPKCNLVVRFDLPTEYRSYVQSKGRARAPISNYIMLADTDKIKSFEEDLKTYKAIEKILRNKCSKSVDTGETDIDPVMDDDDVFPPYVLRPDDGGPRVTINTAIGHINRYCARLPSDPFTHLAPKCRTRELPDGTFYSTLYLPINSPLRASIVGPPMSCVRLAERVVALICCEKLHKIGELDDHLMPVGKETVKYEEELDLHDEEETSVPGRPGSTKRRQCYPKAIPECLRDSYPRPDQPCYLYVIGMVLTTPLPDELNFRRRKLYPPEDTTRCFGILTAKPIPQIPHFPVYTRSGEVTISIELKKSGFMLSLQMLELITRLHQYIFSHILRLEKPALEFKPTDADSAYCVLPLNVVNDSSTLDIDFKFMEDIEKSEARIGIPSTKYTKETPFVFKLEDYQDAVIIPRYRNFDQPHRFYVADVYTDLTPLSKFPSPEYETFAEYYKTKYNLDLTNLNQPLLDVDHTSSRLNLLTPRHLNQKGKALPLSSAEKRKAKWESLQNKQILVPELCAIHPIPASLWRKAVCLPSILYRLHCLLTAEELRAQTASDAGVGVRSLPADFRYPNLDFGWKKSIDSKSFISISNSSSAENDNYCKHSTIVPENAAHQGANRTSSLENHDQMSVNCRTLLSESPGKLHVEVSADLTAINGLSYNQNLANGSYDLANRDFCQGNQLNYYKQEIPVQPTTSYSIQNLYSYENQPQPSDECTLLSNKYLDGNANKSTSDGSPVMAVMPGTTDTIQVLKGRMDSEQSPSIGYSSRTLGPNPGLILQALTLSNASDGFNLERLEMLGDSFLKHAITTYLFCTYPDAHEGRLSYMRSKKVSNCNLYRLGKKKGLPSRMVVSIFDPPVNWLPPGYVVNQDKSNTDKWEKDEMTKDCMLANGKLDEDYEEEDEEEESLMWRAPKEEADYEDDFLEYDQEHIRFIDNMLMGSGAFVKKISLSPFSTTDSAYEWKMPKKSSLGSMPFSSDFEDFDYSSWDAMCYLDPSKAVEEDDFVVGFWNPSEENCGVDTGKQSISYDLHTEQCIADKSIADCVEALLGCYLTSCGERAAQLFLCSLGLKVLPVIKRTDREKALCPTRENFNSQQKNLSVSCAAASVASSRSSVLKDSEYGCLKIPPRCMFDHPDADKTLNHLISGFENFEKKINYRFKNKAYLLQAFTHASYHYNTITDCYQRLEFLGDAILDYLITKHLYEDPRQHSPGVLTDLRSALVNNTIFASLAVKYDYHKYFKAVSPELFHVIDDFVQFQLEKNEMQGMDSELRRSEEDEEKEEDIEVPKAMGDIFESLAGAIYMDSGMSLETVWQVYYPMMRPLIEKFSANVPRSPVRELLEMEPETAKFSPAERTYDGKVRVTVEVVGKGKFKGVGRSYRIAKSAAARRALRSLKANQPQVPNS
Each line names hits and unclear results; the compound was inactive in the other large screens.

N#CC1=C(N)NC(=S)C(C(N)=O)C1c1ccccc1 (configuration not stated)	none
Cc1ccc2c(c1)C(C)(C)C1(CCCC(=O)N1)N2C (configuration not stated)	none
CCOC(=O)c1c(C)n(C)c2ccc(OCC(O)CNC(C)(C)C)cc12 (configuration not stated)	none
COc1ccc(CNCc2cc(F)ccc2F)cc1OC	none
Cc1cc(C)c(C)c(S(=O)(=O)Nc2ccc3oc(=O)sc3c2)c1C	Dicer processing 4.3
CCOC(=O)C1CCN(c2sccc2[N+](=O)[O-])CC1	none
O=C1c2oc3ccccc3c(=O)c2C(c2ccc(F)cc2)N1CCCN1CCOCC1 (configuration not stated)	none
N#C/C(C(N)=O)=C1/SC=C(c2ccc(Br)cc2)N1Cc1ccccc1	none
C=C(C1CC1)N(C(=O)c1ccc(F)cc1)c1ccc(OC)cc1	none
COC(=O)/C(C#N)=C/c1cccc(Br)c1	Dicer processing 9.3
CC1/C(=N\O)CC(c2ccccc2)N(C)C1c1ccccc1 (configuration not stated)	none
c1ccc(Cn2c3ccccc3n3nc(-c4ccco4)nc23)cc1	none
COC(=O)c1c(NC(=O)c2ccc(Cl)cc2)csc1C	none
Cc1cc(=O)[nH]c(/N=C(\N)Nc2ccc(F)cc2F)n1	none
Nc1ccccc1SC(C[N+](=O)[O-])c1ccc(Cl)cc1 (configuration not stated)	none
COC(=O)C1=C(C)NC2=C(C(=O)CC(c3ccc(Cl)cc3)C2)C1c1ccccc1Cl (configuration not stated)	Dicer processing 3.4
CCOC(=O)c1cnn(-c2ccccc2)c1NC(=O)Nc1ccccc1	Dicer processing 4.13
Oc1ccccc1-c1nc(/C=C/c2ccccc2)no1	none
Cc1nc2c(cnn2-c2ccccc2)c(=O)n1/N=C/c1cccs1	none
O=S(=O)(Cc1cccc(Cl)c1)c1cccs1	none
O=C(NC(=S)Nc1ccccc1Cl)c1ccc(F)cc1F	Dicer processing 10
CCNC(=O)c1c(C)nc2ccccn12	none
N#Cc1c(S/C=C(\O)c2cc3ccccc3o2)nc2c(c1C(F)(F)F)CCCC2	none
CSc1ccc(CN2CCN(S(C)(=O)=O)CC2)cc1	Dicer processing 3.1
O=C1Sc2ccc(S(=O)(=O)Nc3ccc(Br)cc3)c3cccc1c23	Dicer processing 3.3
Cc1n(CC(O)COc2cccc(Cl)c2)c2ccccc2[n+]1C (configuration not stated)	none
O=C(O)c1ccccc1S(=O)c1cc(C(=O)O)c(S(=O)c2ccccc2C(=O)O)cc1C(=O)O (configuration not stated)	none
CCOC(=O)c1nn(-c2ccccc2Cl)cc(Sc2nnc(C(F)(F)F)n2C)c1=O	none
Cc1ccc(S(=O)(=O)NC(=O)Nc2cc(C)on2)cc1	none
CC1CCc2c(sc3ncn(CC(=O)O)c(=O)c23)C1 (configuration not stated)	none
O=C1CC(Cc2ccccc2)C(=O)N1c1ccncc1 (configuration not stated)	none
CCN(CCC#N)c1ccc(N=Nc2c(O)ccc3ccccc23)cc1	Dicer processing 6.1
Cc1cc(=O)[nH]c(SCC(=O)N2c3ccccc3CCc3ccccc32)n1	none
CSc1scc2c1/C(=N/OC(C)=O)CC(C)(C)C2	none
CC(C)/C(=N\O)c1ccc([N+](=O)[O-])cc1	none
CS(=O)(=O)c1sc(C#N)c2c1C(=O)CCC2	none
Clc1ccc(OCc2nc(-c3ccc(Cl)cc3)no2)cc1	none
Cc1cc(-c2nc(C)c(C(=O)NNC(=O)Nc3ccc(Cl)cc3Cl)s2)no1	Dicer processing 3.1
COc1ccc(C2C(C#N)=C(N)Oc3cc(O)ccc32)cc1Br (configuration not stated)	none
COc1cc(C2Oc3ccccc3C3CC(c4ccccc4)=NN32)ccc1OC(C)=O (configuration not stated)	Dicer processing 4.5
COc1ccc(Br)c(C(=O)/C(C#N)=C/c2cccs2)c1	none
CCOc1ccc(C2C(C(=O)OC(C)C)=C(C)NC3=C2C(=O)CCC3)cc1OC (configuration not stated)	none
CCOc1ccc(Nc2nc3ccccc3c(=O)s2)cc1	none
CCOC(=O)CNC(=O)c1ccc(Cl)cc1	none
CCC12CN3CC(CC)(CN(C1)C3c1ccc(O)cc1O)C2=O (configuration not stated)	none
CSc1n[nH]c(-c2ccccc2Cl)c1C#N	none
O=c1c2cnn(-c3ccccc3)c2nnn1/N=C/c1ccc([N+](=O)[O-])cc1	Dicer processing 3.3
Oc1cccc(Nc2nc(-c3cccnc3)cs2)c1	none
CC(C)C12CN3CC(C(C)C)(CN(C1)C3c1ccc(O)cc1O)C2=O (configuration not stated)	Dicer processing 5.7
CCOc1ccc(/C(O)=C2/C(=O)C(=O)N(CCCN(C)C)C23C(=O)N(C)c2ccccc23)cc1 (configuration not stated)	Dicer processing 5.02
COc1ccc(OCc2nc(C#N)c(N3CCN(c4ccccc4)CC3)o2)cc1	Dicer processing 3
COc1ccc(S(=O)(=O)N2CCCN(S(=O)(=O)c3ccc(OC)cc3)CC2)cc1	none
O=C(Nc1nccs1)c1ccc2noc(-c3ccc(Cl)cc3)c2c1	none
CC(C)N(CCC#N)C(=O)Nc1ccc2c(c1)CCO2	none
COc1ccccc1CN1CCN(Cc2c[nH]c3ccccc23)CC1	none
CC(C)NC(=O)CSc1nnc(-c2ccc(C(C)(C)C)cc2)n1-c1ccc2c(c1)OCO2	none
CCO/C=C1\SC(=S)N(c2ccc(C(C)C)cc2)C1=O	none
O=C(Nc1ccc(Cl)cc1)N1CCC(C(c2ccccc2)c2ccccc2)CC1	none
Cc1c(-c2nc(-c3cc(C(F)(F)F)cc(C(F)(F)F)c3)no2)oc2ccccc12	none
CC1=CC(C)(C)Nc2ccc(OCC(=O)c3ccccc3)cc21	none
CCN1C(=O)c2cccc3c(S(=O)(=O)NCCCCCC(=O)O)ccc1c23	none
CCOC(=O)c1c(NC(=O)c2ccco2)sc(CC)c1C	none
CN(C)S(=O)(=O)c1ccc2c(c1)oc(=O)c1cc(S(=O)(=O)N(C)C)ccc12	none
O=C(O)CC(=O)NC(=O)NCc1ccccc1	none
CC(=O)OCCCNc1nc2c([nH]1)c(=O)n(C)c(=O)n2C	none
CCOc1ccc(N2CC(O)=C(c3nc4ccccc4c(=O)[nH]3)C2=N)cc1	none
COc1cccc(C2C(C(=O)OC3CCCC3)=C(C)NC3=C2C(=O)CC(c2ccccc2)C3)c1OC (configuration not stated)	none
Cc1ccc2oc(NC(=O)N3CCOCC3)cc(=O)c2c1	none
Cc1ccccc1-c1nc(NC(=O)CSc2ncnc3sc(C)c(C)c23)ns1	Dicer processing 3
N#Cc1c(NC(=O)c2ccc(Cl)cc2)sc2c1CCCC2	none
c1ccc(-c2cn3c4ccccc4n(CCN4CCOCC4)c3n2)cc1	Dicer processing 4.11
COc1cc(C2C(C(=O)OCC3CCCO3)=C(C)NC3=C2C(=O)CC(c2cccs2)C3)ccc1O (configuration not stated)	none
O=C(NCC1CCCO1)c1nn2c(C(F)(F)F)c3c(nc2c1Cl)-c1ccccc1CC3 (configuration not stated)	none
O=C(O)c1cccc2cccc(Sc3cccc4cccc(CO)c34)c12	none
CC1c2ccsc2CCN1S(=O)(=O)c1ccc(Cl)s1 (configuration not stated)	none
